pCIP destab: p/CIP-EGFP fusion destabilizers, primary screen, fluorescence, F442A cells | Q05BA5 | 16 h | decrease of EGFP signal, % at 10 µM | actives 0.01% (n = 290,000) | AID 1984, 2009;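 active = EGFP signal decrease of at least 30% at 10 µM or well 3 SD below plate mean, unless failing retest; inactive = the rest, including hits failing retest or dose response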
GASC-1 inh: inhibitors of GASC-1 histone demethylase, primary screen, biochemical, fluorescence, DELFIA europium | Lysine-specific demethylase 4C (Homo sapiens), Q9H3R0 | GST-JMJD2C(1-420) H3K9me3 demethylation | inhibition, % at 2.35 µM | actives 0.069% (n = 330,000);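 active = more than half of a compound's replicate wells show inhibition beyond 50%, single wells judged on their own value; inconclusive = some, but no more than half, of replicates pass 50% inhibition; inactive = no replicate passes 50% inhibition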;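 note: signal counts dimethyl H3K9 product captured on neutravidin plate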
Target sequence (Q9H3R0 1-420 limits assumed): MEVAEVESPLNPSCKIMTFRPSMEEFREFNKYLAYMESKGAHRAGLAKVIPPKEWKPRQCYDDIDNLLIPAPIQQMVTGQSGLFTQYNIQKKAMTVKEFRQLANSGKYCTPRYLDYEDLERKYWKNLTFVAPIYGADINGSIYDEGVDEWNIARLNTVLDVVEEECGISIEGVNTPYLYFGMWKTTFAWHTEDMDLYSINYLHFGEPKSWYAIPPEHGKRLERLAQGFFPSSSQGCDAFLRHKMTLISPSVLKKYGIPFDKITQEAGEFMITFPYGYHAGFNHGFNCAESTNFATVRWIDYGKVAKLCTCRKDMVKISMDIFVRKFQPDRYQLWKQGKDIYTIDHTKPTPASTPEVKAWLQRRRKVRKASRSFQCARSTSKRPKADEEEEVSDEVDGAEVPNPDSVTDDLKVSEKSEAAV
PvdQ inh: P. aeruginosa PvdQ acylase inhibitors, primary screen, biochemical, fluorescence, plate reader and imaging, single point; actives 0.063% (n = 340,000); inhibition, % at 10 µM; PvdQ acylase [Pseudomonas aeruginosa LESB58]; purified PvdQ acylase; in the data active = inhibition above about 30%, passing the limit was not always enough; inconclusive = no clear call, values can overlap the other calls
SUMO Mot1 rescue: yeast Mot1-301 growth rescue at high temperature, primary screen, SUMOylation pathway inhibitor project, S. cerevisiae, ATP luminescence, 38.5C. S. cerevisiae Mot1-301 growth rescue; percent above DMSO median, 100 means doubled. growth rescue, % at 18.8 µM. actives 1% (n = 320,000);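 active = every valid replicate shows activation above 250% relative to neutral control wells; inactive = the rest, any valid replicate at or below 250%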
HDAC3 inh: HDAC3 deacetylase inhibitors, primary screen, biochemical, fluorescence, cell-free homogeneous; inhibition, % at 8.3 µM; actives 0.15% (n = 320,000); recombinant HDAC3, fluorogenic peptide/trypsin coupled; in the data active = inhibition above about 26%, passing the limit was not always enough; inconclusive = no clear call, values can overlap the other calls
PHOSPHO1 block: PubChem AID 1565. inhibition, % at 13.3 µM. recombinant PHOSPHO1, absorbance phosphatase assay. actives 1.1% (n = 290,000). Phosphoethanolamine/phosphocholine phosphatase (Homo sapiens), Q8TCT1; in the data active = inhibition above about 60%
Target sequence (Q8TCT1 whole entry, looked up): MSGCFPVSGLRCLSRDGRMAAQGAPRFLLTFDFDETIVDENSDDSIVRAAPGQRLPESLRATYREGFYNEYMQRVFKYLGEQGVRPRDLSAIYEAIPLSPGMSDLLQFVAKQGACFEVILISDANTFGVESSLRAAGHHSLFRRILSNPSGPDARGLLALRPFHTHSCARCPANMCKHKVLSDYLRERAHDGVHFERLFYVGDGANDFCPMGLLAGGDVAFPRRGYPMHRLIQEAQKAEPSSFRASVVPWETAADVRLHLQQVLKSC
Each line names hits and unclear results; the compound was inactive in the other large screens. Only some compounds are listed: those with a hit (about 2.2% of all), similar ones and a draw of the others.

CCCCNC(=S)NNC(=O)c1csc2ccccc12	PHOSPHO1 block 62
CC1(C)Cc2nc3oc4c(SCC(N)=O)ncnc4c3cc2CO1	none (no result: PvdQ inh)
CCOC(=O)c1csc(NC(=O)CSc2nnnn2-c2ccc(OC)cc2)n1	none
Cc1cc(C(=O)CCC(=O)N(C)CC(=O)Nc2ccccc2Br)c(C)s1	none (no result: pCIP destab, PHOSPHO1 block)
CC(C)Oc1ccc(CNC(=S)N/N=C/c2ccc([N+](=O)[O-])cc2)cc1	PHOSPHO1 block 74
COc1cccc(N2CC(C(=O)Nc3nnc(SCCN4CCOCC4)s3)CC2=O)c1 (centres undefined)	HDAC3 inh inconclusive
Cc1csc(NC(=O)CSc2ncnc3ccccc23)n1	PHOSPHO1 block 63
Oc1ccc(CN2CCCc3ccccc32)c2cccnc12	PHOSPHO1 block 74.4
S=c1[nH]nc(-c2ccncc2)n1/N=C/C=C/c1ccccc1	HDAC3 inh inconclusive, PHOSPHO1 block 92.7
COc1ccccc1/C=C/C=N/NC(=O)c1cccs1	none
CC(NS(=O)(=O)c1ccc2c(c1)C(C)(C)C(=O)N2C)c1ccccc1 (centres undefined)	none
S=c1[nH]nc(-c2ccc3ccccc3n2)n1-c1ccc2ncccc2c1	PHOSPHO1 block 74.2 (no result: HDAC3 inh)
COc1cc2c(cc1OC)C(C)N(C(=O)C1COc3ccccc3O1)CC2 (centres undefined)	SUMO Mot1 rescue 755
CN(CC(=O)Nc1ccc(F)c(F)c1F)C(=O)c1ccc2c(c1)OCCO2	none (no result: pCIP destab, PHOSPHO1 block)
Cc1ccccc1-n1c(-c2ccc3ccccc3n2)n[nH]c1=S	PHOSPHO1 block 71.4
CC(C)(C)CC(=O)NC(=S)N1CCCCCC1	PHOSPHO1 block 69
O=C(N=C1SC2CS(=O)(=O)CC2N1CCc1ccccc1)C1CC1 (centres undefined)	GASC-1 inh inconclusive
O=C(CS(=O)c1ccc(F)cc1)Nc1ccccc1Cl (centres undefined)	SUMO Mot1 rescue active
Cc1cc(C)nc(N(C#N)Cc2ccc([N+](=O)[O-])cc2)n1	PvdQ inh 49
CCCCCN(C(=O)CCC(=O)OC(C)C(=O)Nc1cccc(C#N)c1)c1c(N)n(CCCC)c(=O)[nH]c1=O (centres undefined)	SUMO Mot1 rescue 303.2 (no result: pCIP destab, PHOSPHO1 block)
Cc1ccc(NC(=O)C2CCN(S(=O)(=O)c3c(C)noc3C)CC2)cc1C	none
CCNc1cc(=O)n(C)c(=O)n1C	none
O=C(CCCSc1nc2ccccc2s1)Nc1nccs1	none
CC(=O)Nc1ccc(S(=O)(=O)Nc2nc3ccccc3nc2Sc2nncn2C)cc1	none
CC1CCCC(NC(=O)c2cccs2)C1C (centres undefined)	none (no result: pCIP destab, PHOSPHO1 block)
O=C(CCC(=O)N1CCN(c2ccc(C(F)(F)F)cn2)CC1)c1cccs1	none (no result: pCIP destab, GASC-1 inh, PHOSPHO1 block)
CCCCOc1ccc(SCCCN2CCOCC2)cc1	none (no result: pCIP destab, GASC-1 inh, SUMO Mot1 rescue, HDAC3 inh, PHOSPHO1 block)
COc1cccc(CCNC(=O)c2cc(COc3c(F)cccc3F)on2)c1	none
CCCCn1c(SCn2nnc3ccccc3c2=O)nc2cc(S(N)(=O)=O)ccc21	none
COCCn1c(C)cc(C2=NNC(=Nc3ccccc3F)SC2)c1C	PHOSPHO1 block 88.1
CC1=NNC(=O)C1CCC(=O)N/N=C/c1ccc(Cl)cc1 (centres undefined)	none
COc1ccc(/C=C2\SC(=S)N(CCCCCC(=O)Nc3cc(C)on3)C2=O)cc1OC	none
CCOc1ccc(N(C)S(=O)(=O)c2c[nH]c(C(=O)OC)c2)cc1	PHOSPHO1 block 65
CCOC(=O)C1(Cc2cccc(Cl)c2)CCCN(C(=O)c2ccc(C)nc2)C1 (centres undefined)	PHOSPHO1 block 62.8
CC1CCN(C(c2ccc(N(C)C)cc2)c2nnnn2Cc2ccccc2)CC1 (centres undefined)	PHOSPHO1 block 69
C[C@H](CCC(=O)O)[C@H]1CC[C@H]2[C@@H]3CC[C@@H]4C[C@H](O)CC[C@]4(C)[C@H]3C[C@H](O)[C@]12C	SUMO Mot1 rescue 422 (no result: pCIP destab, PHOSPHO1 block)
CC1CCCN(CCCNC(=O)c2ccc(NC(=O)C3=CSCCO3)cc2)C1 (centres undefined)	none
CC(=O)C(=Cc1cn(-c2ccccc2)nc1-c1ccccc1)C(C)=O	none
Cc1ccc(-n2c(Cc3ccccc3)n[nH]c2=S)cc1	PHOSPHO1 block 101.4 (no result: SUMO Mot1 rescue)
CCc1ccc2[nH]c(=O)c(C3C(C#N)=C(N)Oc4c3ccc3cccnc43)cc2c1 (centres undefined)	PHOSPHO1 block 88.9
CCCCNC(=S)NNC(=O)c1ccoc1C	none
CC1(C)CC(NC(=O)c2c(N)no[n+]2[O-])CC(C)(C)N1	none
Cc1cc(Cl)ccc1OCC(O)CNCCc1ccc(S(N)(=O)=O)cc1 (centres undefined)	SUMO Mot1 rescue 309
CCOC(=O)N1CCN(C(=O)CSc2ccc(-c3ccc(OC)cc3)nn2)CC1	PHOSPHO1 block 68
CN1/C(=C\C(=O)COC(=O)c2nccnc2N)C(C)(C)c2ccccc21	none (no result: pCIP destab, PHOSPHO1 block)
C=CCn1c(CNC(=O)c2cccs2)nnc1SCC(=O)Nc1ccc(C(=O)O)cc1	PHOSPHO1 block 90
CS(=O)(=O)c1ccc2nc(NC(=O)c3ccc(NS(=O)(=O)c4ccc(F)c(F)c4)cc3)sc2c1	none
CC(=O)Nc1nnc(SCC(=O)NCC2CCCO2)s1 (centres undefined)	PHOSPHO1 block 86
CSc1ccc(Cl)c(C(=O)OCC(=O)N(C)CCC#N)c1	none
Cc1cccc(C(C)C)c1NC(=O)COC(=O)CN1C(=O)C2CC=CCC2C1=O (centres undefined)	none (no result: pCIP destab, PHOSPHO1 block)
O=C(N[C@H]1CCC(=O)N(CCSc2ccc(Br)cc2)CC1)OCc1ccccc1	none (no result: pCIP destab, PHOSPHO1 block)
Cc1ccc(S(=O)(=O)N(CC(=O)N2CCC(C)CC2)c2ccccc2)cc1	PvdQ inh 37
CCCC(C)NC(=O)CSc1nnc(-c2c[nH]c3ccccc23)o1 (centres undefined)	PHOSPHO1 block 73.2
S=c1[nH]nc(-c2ccco2)n1/N=C/C=C/c1ccco1	PHOSPHO1 block 69.4
O=C(CSc1ncnc2ccccc12)c1ccco1	HDAC3 inh 40
CNC1(C(N)=O)CCNCC1	pCIP destab 39
O=C(NC1CCCc2ccccc21)N[C@@H](Cc1ccccc1)C(=O)O (some centres undefined)	none
CCCn1c(SCC(=O)c2ccc3c(c2)OCCO3)n[nH]c1=O	none
COc1ccc(S(N)(=O)=O)cc1-c1nnc2c3ccccc3c(C)nn12	SUMO Mot1 rescue 304 (no result: PHOSPHO1 block)
COc1ccc(C)cc1N(CC(=O)N1CCCCCC1)S(=O)(=O)c1ccccc1	none
COc1cccc(OC)c1/C(O)=C(\C#N)c1nc2ccccc2[nH]1	PHOSPHO1 block 60
CCCc1nc(SCC(=O)c2ccc(F)cc2)c2ccccc2n1	HDAC3 inh 33
Cc1ccc(NC(=O)CSc2nnc(C(F)(F)F)n2C)cc1[N+](=O)[O-]	none (no result: HDAC3 inh)
Cc1ccc(NC(=O)Nc2cc(C)on2)cc1	none
Cc1cc(C)nc(SCc2csc(N)n2)n1	PHOSPHO1 block 84 (no result: GASC-1 inh)
